Screening data from PubChem.
DAX1 inh-1 = DAX1 (NR0B1) inhibitors on StAR promoter, primary screen, cell-based, luminescence, SF-1 (NR5A1), full-length DAX-1; HEK293T StAR-luciferase reporter, SF-1/DAX-1 repression relief; inhibition, % at 6.8 µM; 370,000 compounds, 1.1% hits; AID 652010, 2013;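 active = inhibition above the mean over all tested compounds plus 3 SD, cut at about 3.6% in these data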;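 also: higher inhibition means more luminescence from relief of DAX-1 repression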
hcDAF12 agonist = H. contortus DAF-12 nuclear receptor activators, primary screen, cell-based, luminescence, HEK293, lit1-tk-luc reporter. HEK293 hcDAF-12 lit1-tk-luc reporter; 0% DMSO, 100% Δ7-dafachronic acid. activation, % at 6.8 µM. 370,000 compounds, 1.4% hits. AID 652067, 2013;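 active = activation above the mean of all tested compounds plus 3 SD, cut at about 5.5% in these data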
ssDAF12 agonist = S. stercoralis DAF-12 nuclear receptor activators, primary screen, cell-based, luminescence, HEK293, GRIP1 co-expression, lit1-tk-luc. Nuclear hormone receptor DAF-12 (Strongyloides stercoralis). HEK293 ssDAF-12/GRIP1 lit1-tk-luc reporter; % of 3 µM dafachronic acid response. activation, % at 6.8 µM. 370,000 compounds, 1% hits. AID 652126, 2013;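 active = activation above the mean over all tested compounds plus 3 SD, cut at about 0.9% in these data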
hgDAF12 agonist = H. glycines DAF-12 receptor agonists, primary screen, cell-based, luminescence, HEK293, GAL4 fusion, UAS-luciferase. HEK293 GAL4-hgDAF12 UAS-luciferase reporter, agonist luminescence; normalized to butyrate control. activation, % at 6.8 µM. 370,000 compounds, 1.8% hits. AID 687014, 2013;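 active = activation above a cutoff set at the mean of all screened compounds plus 3 SD, cut at about 10% in these data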
DAX1 inh-2 = DAX1 (NR0B1) inhibitors, primary screen, cell-based, HEK293, Gal4-DAX1, luciferase luminescence; AID 504766, 2011; 340,000 compounds, 0.99% hits; HEK293 Gal4-DAX1 luciferase reporter; inhibition, % at 6.75 µM; Nuclear receptor subfamily 0 group B member 1 (Homo sapiens), P51843;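 active = inhibition above the mean over all tested compounds plus 3 SD, cut at about 4.2% in these data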;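 also: inhibition shows as a rise in luminescence from relieved DAX1 repression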
SMARCA2 activ = SMARCA2 (BRM) function activators, primary screen, cell-based, luminescence, high throughput. activation, % at 9.1 µM. MG213 cells, MMTV-luciferase reporter, dexamethasone, overnight. 370,000 compounds, 1% hits; in the data active = activation above about 7.8%
LXR ag = LXR agonists, Gal4 luciferase reporter, confirmation, counter-screen for hcDAF-12 agonist project, cell-based, luminescence, HEK293, H. contortus campaign | shares compounds with hcDAF12 agonist | HEK293 Gal4-LXR tk-luc reporter, 24 h; normalized: DMSO 0%, positive control 100% | activation, % at 6.8 µM | 3,400 tested, under 10 active | AID 743027, 2013;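 active = mean percent activation of the reporter above a cutoff set as the average over tested compounds plus their standard deviation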
Target sequence (P55055 whole entry, looked up, the tested form may be a part): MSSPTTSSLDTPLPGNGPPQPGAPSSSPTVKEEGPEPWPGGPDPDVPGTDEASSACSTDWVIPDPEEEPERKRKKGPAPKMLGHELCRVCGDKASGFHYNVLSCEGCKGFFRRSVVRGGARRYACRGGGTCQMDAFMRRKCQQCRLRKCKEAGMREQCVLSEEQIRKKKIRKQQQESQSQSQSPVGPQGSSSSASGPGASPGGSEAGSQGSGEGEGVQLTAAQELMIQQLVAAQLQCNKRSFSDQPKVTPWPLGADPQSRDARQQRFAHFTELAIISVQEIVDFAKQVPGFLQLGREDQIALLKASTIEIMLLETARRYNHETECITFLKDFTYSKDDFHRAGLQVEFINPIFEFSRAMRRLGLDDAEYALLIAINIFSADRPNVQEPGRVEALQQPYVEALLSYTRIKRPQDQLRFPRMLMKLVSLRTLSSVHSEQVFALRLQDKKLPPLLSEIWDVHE
hcDAF12 ag = H. contortus DAF-12 receptor agonists, confirmation, cell-based, luminescence, HEK293, lit1-tk-luc, triplicate; shares compounds with hcDAF12 agonist; HEK293 hcDAF-12 lit1-tk-luc reporter; % of Δ7-dafachronic acid response; activation, % at 6.8 µM; 3,400 compounds, 61% hits;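 active = mean activation across triplicate tests above the threshold derived from the earlier primary screen, cut at about 5.5% in these data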
Numbers stand for hits; . = inactive; / = no result shown. Only some compounds are listed: those with a hit (about 4.8% of all), similar ones and a draw of the others.

SMILES | DAX1 inh-1 | hcDAF12 agonist | ssDAF12 agonist | hgDAF12 agonist | DAX1 inh-2 | SMARCA2 activ | LXR ag | hcDAF12 ag
Fc1ccc(OCc2nnc(-c3ccccc3Br)o2)c(Cl)c1 | . | 7.1 | . | 11 | . | . | . | .
O=[N+]([O-])c1ccccc1N/N=C/c1c[nH]c2ccccc12 | . | 11 | 2.5 | 21 | . | . | . | 17
Cc1sc(NC(=O)c2ccc(Cl)s2)c(C(N)=O)c1C | . | 10 | 2.0 | 13 | 4.6 | . | . | 14
FC(F)(F)c1nc2cc3nc4ccccc4[nH]c3cc2n1 | . | 7.6 | . | . | . | . | . | .
Cc1cc(C)c2c(c1)c(C)cc1nnc(SCC(=O)c3cccs3)n12 | / | / | / | / | . | / | / | /
COc1ccc(S(=O)(=O)N2CCC(C(=O)N3CCOCC3)CC2)cc1 | . | . | . | . | . | . | / | /
CC(=O)Nc1sc2c(c1-c1nc3ccccc3s1)CCN(C)C2 | / | 14 | . | . | / | / | . | 9.4
O=C(Nc1ccccc1)c1cn2ccccc2n1 | . | 7.0 | . | . | . | . | . | .
Cc1ccc(NC(=S)Nc2ccccn2)cc1C | . | 8.6 | 1.8 | 13 | / | . | . | 11
CCCCNc1c(-c2cccc(SC3CCCCC3)c2)nc2ccc(Cl)cn12 | . | . | . | . | . | . | / | /
CSc1nc(O)c(/C=C2\C=Nc3ccccc32)[nH]1 | . | 12 | . | . | . | . | . | 11
O=c1oc2c(O)cccc2cc1-c1nc2ccccc2[nH]1 | . | 8.1 | . | . | . | . | . | .
CCOC(=O)C1CCN(C(=S)Nc2cccc(C)c2)CC1 | . | . | . | . | . | . | / | /
Cc1cccc(C(=O)OCC(=O)c2csc(N3CCCCC3)n2)c1[N+](=O)[O-] | . | . | . | . | . | . | / | /
O=C(NCCSCc1ccco1)Nc1ccccc1 | . | 9.8 | . | . | . | . | . | .
CC(/C=N/N1CCN(c2ccccc2)CC1)=C\c1ccccc1 | / | / | / | / | . | / | / | /
Oc1ccc(/C=N/Nc2ncc(Cl)cc2Cl)cc1 | . | . | . | . | . | . | / | /
COc1ccc(C(=O)C[n+]2ccc3ccccc3c2C)cc1 | . | 13 | 1.8 | . | 8.6 | . | . | 14
Clc1cccc(-c2nc(-c3ccccn3)no2)c1 | . | 9.7 | . | . | . | . | . | 12
Cc1occc1-c1n[nH]c(=S)n1-c1ccccc1 | . | . | . | . | . | . | / | /
O=C1C(=NO)CCCc2ccccc21 | . | . | . | . | . | . | / | /
COc1ccccc1N1CN(S(=O)(=O)c2ccc(C)cc2)c2nc3ccccc3nc21 | . | 9.1 | 0.9 | 13 | . | . | . | .
COc1cccc(C2=Nc3cccc4cccc(c34)N2)c1 | . | 11.4 | . | . | . | . | . | .
COc1ccc2nc(N3CCCC(C(=O)NCCc4ccc(OC)c(OC)c4)C3)sc2c1 (stereo not given) | . | . | . | . | . | . | / | /
O=C(O)c1ccc2c(c1Nc1ccccc1)C(=O)c1ccccc1C2=O | . | 7.5 | . | . | 4.4 | . | . | .
SMILES | DAX1 inh-1 | hcDAF12 agonist | ssDAF12 agonist | hgDAF12 agonist | DAX1 inh-2 | SMARCA2 activ | LXR ag | hcDAF12 ag
Cc1ccc(S(=O)(=O)N2CCCCC2)cc1NC(=O)CCNC(=O)c1ccc([N+](=O)[O-])cc1 | . | . | . | . | . | . | / | /
Cn1c(CC(=O)Nc2ccccc2)c(Sc2ccccc2)c2ccccc21 | . | 7.5 | . | . | . | . | . | .
Cc1cccc(Nc2nc(-c3cccs3)cs2)n1 | . | 20 | 4.0 | 17 | 4.7 | . | . | 17
COc1ccc(C2(C)NC(=O)N(CC(=O)Nc3ccc(Br)c(C)c3)C2=O)cc1OC (stereo not given) | . | . | . | . | . | . | / | /
COc1ccc(-n2c(CN3CCN(c4ccccc4)CC3)nc3ccc([N+](=O)[O-])cc3c2=O)c(OC)c1 | . | . | . | . | . | . | / | /
Cc1cc(C)cc(NC(=S)Nc2ccccn2)c1 | . | 7.5 | . | . | . | . | . | .
CCn1nc2cc(C(=O)NCCc3cccs3)ccc2c1OC | . | 8.1 | . | . | 4.6 | . | . | 5.7
Cc1nccc2oc(=O)c(NC(=O)c3ccc(Cl)cc3)cc12 | . | . | . | . | . | . | / | /
COc1ccc(C=C2NC(=S)NC2=O)cc1 | . | . | . | . | . | . | / | /
Cc1ccc2sc(NC(=O)CSc3nc(C)cc(C)c3C#N)nc2c1 | 4.0 | 10.7 | 0.9 | 11.9 | . | . | . | 10.5
O=C(CN1C(=O)N/C(=C\c2ccccc2OCc2ccc(C(=O)O)cc2)C1=O)Nc1ccc(F)cc1 | . | . | . | . | . | . | / | /
N=c1scc(-c2ccccc2)n1/N=C/c1ccco1 | . | 6.8 | 1.4 | 11 | . | . | . | .
C[C@H]1C(=O)N2[C@@H](C[C@]3(c4c[nH]c5ccccc45)c4ccccc4N(S(=O)(=O)c4ccccc4)[C@H]23)C(=O)N1C | / | 6.8 | . | . | / | / | . | .
O=C(NCc1ccccc1)C1(C(F)(F)F)C/C(=C\CCO)CCCO1 (stereo not given) | . | . | . | . | . | . | / | /
COC(=O)c1cc(-c2ccc(C(C)(C)C)cc2)c(=O)n2c1CCC2 | . | 7.1 | . | . | / | . | . | .
Cc1ccc2nc(Br)c3c(c2c1)OC(CBr)C3 (stereo not given) | . | 7.4 | . | . | . | . | . | .
COc1ccc2c(=O)c(N3C(=O)c4ccccc4C3=O)c(C)oc2c1 | . | . | . | . | . | . | / | /
CCN(CC(=O)Nc1ccc2c(c1)OCCO2)C(=O)COc1cc(C)ccc1Cl | . | . | . | . | . | . | / | /
Cn1c(=O)cc(OCCCC(=O)NCc2ccco2)c2ccccc21 | . | . | . | . | . | . | / | /
